This is an account of results in PubChem BioAssay (EPA / NIEHS).

Assay [1] can be described thus: BSK_3C_TissueFactor: BioMAP Diversity Plus: 3C Assay for Tissue Factor Biomarker Activity (AID 2282997). The conditions noted are these: BioMAP 3C HUVEC, tissue factor biomarker readout; actives raise or lower the signal. In short, it runs like this:
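Tissue factor on primary human umbilical vein endothelium was read by ELISA 24 h after dosing, gain or loss relative to DMSO. Cytotoxicity ran alongside via SRB (0.1%, TCA-fixed, 560 nm).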

Read-out in assay [2]: Intercellular Adhesion Molecule 1 (ICAM1), ICAM1 (gene 3383)
Description: BSK_3C_ICAM1: BioMAP Diversity Plus: 3C Assay for Intercellular Adhesion Molecule 1 (ICAM1) Biomarker Activity (AID 2283003). The following applies: primary human endothelial cells (HUVEC); actives raise or lower the signal. In short, it runs like this: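 ELISA readout of ICAM1 in human umbilical vein endothelial cells in the 3C system, taken 24 h post-dose. Gain or loss of signal versus DMSO was fitted in both directions, with SRB total-protein staining run in parallel.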

Read-out in assay [3]: E-selectin (Homo sapiens) (UniProt P16581)
The experiment in a line: BSK_3C_Eselectin: BioMAP Diversity Plus: 3C Assay for Eselectin Biomarker Activity (AID 2283015).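 For outcome: cell surface E-selectin protein quantified by ELISA 24 h after dosing.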 The following applies: primary human endothelial cells (HUVEC); actives raise or lower the signal. In short, it runs like this:
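E-selectin ELISA readout, fitted bidirectionally relative to DMSO, taken 24 h post-dosing in HUVEC cultures of the 3C system. Overt cytotoxicity tracked with sulforhodamine B staining of parallel wells.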

Read-out in assay [4]: Pselectin, SELP (gene 6403)
The experiment in a line: BSK_4H_Pselectin: BioMAP Diversity Plus: 4H Assay for Pselectin Biomarker Activity (AID 2283026). The following applies: primary human endothelial cells (HUVEC); actives raise or lower the signal. In short, it runs like this: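 ELISA of surface P-selectin on HUVEC, 24 h after dosing, with parallel SRB staining (0.1% after 10% TCA fixation, 560 nm) for overt cytotoxicity. Activity fitted in both directions relative to DMSO.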

Read-out in assay [5]: Human Leukocyte Antigen - DR isotype (HLADR), HLA-DRA (gene 3122)
The experiment in a line: BSK_BE3C_HLADR: BioMAP Diversity Plus: BE3C Assay for Human Leukocyte Antigen - DR isotype (HLADR) Biomarker Activity (AID 2283032). The conditions noted are these: primary human bronchial epithelial cells; actives raise or lower the signal. In short, it runs like this:
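Cell-surface HLA-DR ELISA readout at 24 h after dosing in the BE3C primary human lung bronchial epithelial system; gain or loss of signal against DMSO, with parallel sulforhodamine B staining of total protein for overt cytotoxicity.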

Read-out in assay [6]: Vascular cell adhesion molecule 1 (VCAM1), VCAM1 (gene 7412)
Description: BSK_4H_VCAM1: BioMAP Diversity Plus: 4H Assay for Vascular cell adhesion molecule 1 (VCAM1) Biomarker Activity (AID 2283033).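 For outcome: cell-surface VCAM-1 protein measured by ELISA.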 The conditions noted are these: primary human endothelial cells (HUVEC); actives raise or lower the signal. In short, it runs like this:
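VCAM-1 ELISA read 24 h after chemical dosing of HUVEC in the BioMAP 4H system, with gain or loss of signal fitted relative to DMSO. Parallel SRB staining (560 nm) checked overt cytotoxicity.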

Read-out in assay [7]: Interferon-gamma inducible Protein 10 (IP10), CXCL10 (gene 3627)
Description: BSK_BE3C_IP10: BioMAP Diversity Plus: BE3C Assay for Interferon-gamma inducible Protein 10 (IP10) Biomarker Activity (AID 2283034). The conditions noted are these: primary human bronchial epithelial cells; actives raise or lower the signal. Summed up: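 IP-10 quantified by ELISA in human primary bronchial epithelial cell cultures at 24 hours post-dosing. Gain or loss of signal fitted relative to DMSO; parallel SRB staining assessed overt cytotoxicity.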

Read-out in assay [8]: urokinase plasminogen activator (uPA), PLAU (gene 5328)
Description: BSK_BE3C_uPA: BioMAP Diversity Plus: BE3C Assay for urokinase plasminogen activator (uPA) Biomarker Activity (AID 2283038).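 For outcome: uPA protein level quantified by ELISA in cell cultures; uPA read one day after compound addition.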 The conditions noted are these: primary human bronchial epithelial cells; actives raise or lower the signal. Summed up: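 ELISA for uPA on human primary bronchial epithelial cultures 24 h post-treatment, gain or loss against DMSO. Parallel SRB staining (0.1% after 10% TCA fixation, 560 nm) assessed overt cytotoxicity.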

Read-out in assay [9]: Interleukin-6 (IL6), IL6 (gene 3569)
Description: BSK_CASM3C_IL6: BioMAP Diversity Plus: CASM3C Assay for Interleukin-6 (IL6) Biomarker Activity for (AID 2283040). The conditions noted are these: primary human coronary artery smooth muscle cells; actives raise or lower the signal.

Read-out in assay [10]: Tissue Factor, F3 (gene 2152)
Description: BSK_CASM3C_TissueFactor: BioMAP Diversity Plus: CASM3C Assay for Tissue Factor Biomarker Activity (AID 2283052).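 Note: cell surface tissue factor protein level read by ELISA.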 The conditions noted are these: primary human coronary artery smooth muscle cells; actives raise or lower the signal.

Read-out in assay [11]: Urokinase-type plasminogen activator receptor (uPAR), PLAUR (gene 5329)
The experiment in a line: BSK_CASM3C_uPAR: BioMAP Diversity Plus: CASM3C Assay for Urokinase-type plasminogen activator receptor (uPAR) Biomarker Activity (AID 2283054).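 Note: cell-surface uPAR protein level quantified by ELISA.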 The following applies: primary human coronary artery smooth muscle cells; actives raise or lower the signal.

Read-out in assay [12]: Collagen III, COL3A1 (gene 1281)
Description: BSK_hDFCGF_CollagenIII: BioMAP Diversity Plus: hDFCGF Assay for Collagen III Biomarker Activity (AID 2283056). The following applies: primary human foreskin fibroblasts; actives raise or lower the signal. In short, it runs like this: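 ELISA readout of Collagen III in human dermal (foreskin) fibroblasts, taken 24 h post-treatment. Gain or loss relative to DMSO vehicle fitted in both directions.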

Read-out in assay [13]: Epidermal growth factor receptor (EGFR), EGFR (gene 1956)
The experiment in a line: BSK_hDFCGF_EGFR: BioMAP Diversity Plus: hDFCGF Assay for Epidermal growth factor receptor (EGFR) Biomarker Activity (AID 2283057). The following applies: primary human foreskin fibroblasts; actives raise or lower the signal. In short, it runs like this:
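EGFR levels by ELISA in human dermal fibroblast cultures, 24 h post-treatment, fitted bidirectionally versus DMSO. Parallel wells stained with sulforhodamine B to detect overt cytotoxicity.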

Read-out in assay [14]: Interleukin-8 (IL8), CXCL8 (gene 3576)
The experiment in a line: BSK_LPS_IL8: BioMAP Diversity Plus: LPS Assay for Interleukin-8 (IL8) Biomarker Activity (AID 2283078). The conditions noted are these: primary human HUVEC with PBMC; actives raise or lower the signal. In short, it runs like this: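 ELISA read-out of IL-8 after 24 h chemical treatment of LPS-activated endothelial/PBMC human primary co-cultures. Changes either up or down relative to DMSO; overt cytotoxicity checked by sulforhodamine B staining in parallel wells.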

Read-out in assay [15]: Tissue Factor, F3 (gene 2152)
The experiment in a line: BSK_LPS_TissueFactor: BioMAP Diversity Plus: LPS Assay for Tissue Factor Biomarker Activity (AID 2283084). The following applies: primary human HUVEC with PBMC; actives raise or lower the signal. In short, it runs like this: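 Compound was added to an endothelial cell/PBMC co-culture, and after 24 h tissue factor (CD142) was read by ELISA. Gain or loss of signal was fitted against a DMSO baseline, and parallel SRB staining (560 nm) tracked overt cytotoxicity.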

Assay [16] can be described thus: ATG_EGR_CIS: Attagene CIS-FACTORIAL HepG2 Assay for human Early Growth Response 1 (EGR1) (AID 2282938). The following applies: HepG2 Attagene CIS-FACTORIAL EGR reporter mRNA; actives raise or lower the signal. Summed up: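 Read-out: fluorescent reporter-mRNA fragments resolved by capillary electrophoresis after RT-PCR, 24 h post-dose in transiently transfected HepG2. Endogenous transcription-factor activity reported via cis-element-regulated reporter units; gain or loss fitted relative to DMSO.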

The target in assay [17] is Hepatocyte nuclear factor 6 (Homo sapiens) (UniProt Q9UBC0). The experiment in a line: ATG_HNF6_CIS: Attagene CIS-FACTORIAL HepG2 Assay for human Hepatocyte Nuclear Factor 6 (HNF6) (AID 2282952). The conditions noted are these: HepG2 Attagene cis-factorial HNF6 reporter transcription; actives raise or lower the signal. In short, it runs like this: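 Endogenous factor activity read in transiently transfected HepG2 via promoter-regulated reporter transcripts. RNA harvested 24 h post-dosing, reverse-transcribed, PCR-amplified, FAM-labelled, HpaI-digested and resolved by capillary electrophoresis; fitted in both directions against DMSO.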
Hepatocyte nuclear factor 6 (Homo sapiens), sequence (Q9UBC0 whole entry, looked up): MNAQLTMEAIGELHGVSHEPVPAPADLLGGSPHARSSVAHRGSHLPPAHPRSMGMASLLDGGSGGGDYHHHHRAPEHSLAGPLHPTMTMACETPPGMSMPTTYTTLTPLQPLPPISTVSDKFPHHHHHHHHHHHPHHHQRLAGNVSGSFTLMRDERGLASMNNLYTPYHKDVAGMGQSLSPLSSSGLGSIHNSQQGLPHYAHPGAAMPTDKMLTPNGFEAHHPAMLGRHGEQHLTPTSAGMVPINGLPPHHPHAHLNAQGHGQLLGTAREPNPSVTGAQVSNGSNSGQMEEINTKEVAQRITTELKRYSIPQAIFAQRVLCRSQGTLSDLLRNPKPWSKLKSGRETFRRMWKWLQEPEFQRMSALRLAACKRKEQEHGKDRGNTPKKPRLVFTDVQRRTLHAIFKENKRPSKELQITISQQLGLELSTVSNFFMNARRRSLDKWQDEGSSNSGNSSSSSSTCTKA

Assay [18] is described as follows: ATG_M_19_TRANS: Attagene TRANS-FACTORIAL HepG2 Assay for M19 Transcription Factor (Internal Marker) (AID 2282974; active = hit-call score of the fitted dose curve at least 0.9, where 1 is the maximum). The conditions noted are these: HepG2 Attagene TRANS-FACTORIAL M19 internal marker reporter. In short, it runs like this:
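24 h chemical exposure of transiently transfected HepG2 (MRTU library). RNA → oligo(dT) RT → PCR → 6-FAM labelling → HpaI cut → CE fluorescence. Positive-direction fit vs DMSO baseline; background internal-marker readout.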

The target of assay [19] is human Retinoid X Receptor beta (RXRb), RXRB (gene 6257) (UniProt P28702). Description: ATG_RXRb_TRANS: Attagene TRANS-FACTORIAL HepG2 Assay for human Retinoid X Receptor beta (RXRb) (AID 2283013; active = hit-call score of the fitted dose curve at least 0.9, where 1 is the maximum). Summed up: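 Readout is reporter transcript induction after 24 h dosing. It is measured by RT-PCR of total RNA followed by fluorescent capillary electrophoresis. HepG2 liver cells carry transfected multiple reporter units driven by an exogenous RXRb-Gal4 fusion; activity is relative to DMSO.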
human Retinoid X Receptor beta (RXRb), RXRB (gene 6257), sequence (P28702 whole entry, looked up, the tested form may be a part): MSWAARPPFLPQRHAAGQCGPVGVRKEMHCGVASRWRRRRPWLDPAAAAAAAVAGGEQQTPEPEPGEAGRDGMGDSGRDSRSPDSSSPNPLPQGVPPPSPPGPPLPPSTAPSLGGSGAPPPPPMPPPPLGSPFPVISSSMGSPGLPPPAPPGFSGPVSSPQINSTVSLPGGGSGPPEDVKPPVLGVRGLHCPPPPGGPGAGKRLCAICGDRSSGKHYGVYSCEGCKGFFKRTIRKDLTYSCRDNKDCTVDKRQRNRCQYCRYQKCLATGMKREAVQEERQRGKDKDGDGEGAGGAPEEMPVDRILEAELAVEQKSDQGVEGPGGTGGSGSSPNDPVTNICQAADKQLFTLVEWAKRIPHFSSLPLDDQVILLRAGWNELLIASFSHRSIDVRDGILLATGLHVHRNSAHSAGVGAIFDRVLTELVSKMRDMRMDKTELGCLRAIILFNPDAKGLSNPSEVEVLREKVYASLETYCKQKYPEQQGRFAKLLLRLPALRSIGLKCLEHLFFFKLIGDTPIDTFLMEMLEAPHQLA

Assay [20] addresses human Peroxisome Proliferator-activated Receptor delta (PPARd), PPARD (gene 5467) (UniProt Q03181). Description: ATG_PPARd_TRANS: Attagene TRANS-FACTORIAL HepG2 Assay for human Peroxisome Proliferator-activated Receptor delta (PPARd) (AID 2283002; active = hit-call score of the fitted dose curve at least 0.9, where 1 is the maximum). In short, it runs like this: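 HepG2 cells transiently transfected with multiplexed GAL4-UAS reporter units and exogenous chimeric NR-Gal4 proteins; 24 h compound exposure. Reporter mRNA measured by RT-PCR, 6-FAM labelling, HpaI digestion and capillary electrophoresis; gain of signal versus DMSO.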

The structures appear in SMILES notation. Values joined by “and” are separate entries in the source; they are usually repeats but may differ in a detail not shown here. Identical values can stand only once. Records with an inconclusive call do not appear. A structure can be active in one record and inactive in another. Active and inactive are the calls of the source. Rule for the calls, unless noted: active = hit-call score of the fitted dose curve at least 0.9, where 1 is the maximum; inactive = score below 0.9.

E-selectin (Homo sapiens), sequence (P16581 whole entry, looked up): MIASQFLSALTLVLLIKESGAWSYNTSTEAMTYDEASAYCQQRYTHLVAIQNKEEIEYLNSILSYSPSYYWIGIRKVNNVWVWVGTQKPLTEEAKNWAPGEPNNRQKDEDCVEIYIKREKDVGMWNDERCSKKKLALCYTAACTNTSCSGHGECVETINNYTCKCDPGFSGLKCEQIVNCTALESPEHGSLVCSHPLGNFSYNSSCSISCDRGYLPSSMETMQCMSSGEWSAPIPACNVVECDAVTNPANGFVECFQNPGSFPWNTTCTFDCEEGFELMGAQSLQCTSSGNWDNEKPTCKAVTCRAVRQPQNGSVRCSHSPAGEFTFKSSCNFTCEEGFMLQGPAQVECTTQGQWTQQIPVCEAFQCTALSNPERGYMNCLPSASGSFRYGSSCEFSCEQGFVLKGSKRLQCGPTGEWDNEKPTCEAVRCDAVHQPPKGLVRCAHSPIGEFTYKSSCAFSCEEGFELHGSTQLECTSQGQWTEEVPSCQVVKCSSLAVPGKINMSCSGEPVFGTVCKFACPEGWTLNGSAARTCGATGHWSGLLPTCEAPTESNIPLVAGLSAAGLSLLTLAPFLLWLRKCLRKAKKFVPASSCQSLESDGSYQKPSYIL
human Peroxisome Proliferator-activated Receptor delta (PPARd), PPARD (gene 5467), sequence (Q03181 whole entry, looked up, the tested form may be a part): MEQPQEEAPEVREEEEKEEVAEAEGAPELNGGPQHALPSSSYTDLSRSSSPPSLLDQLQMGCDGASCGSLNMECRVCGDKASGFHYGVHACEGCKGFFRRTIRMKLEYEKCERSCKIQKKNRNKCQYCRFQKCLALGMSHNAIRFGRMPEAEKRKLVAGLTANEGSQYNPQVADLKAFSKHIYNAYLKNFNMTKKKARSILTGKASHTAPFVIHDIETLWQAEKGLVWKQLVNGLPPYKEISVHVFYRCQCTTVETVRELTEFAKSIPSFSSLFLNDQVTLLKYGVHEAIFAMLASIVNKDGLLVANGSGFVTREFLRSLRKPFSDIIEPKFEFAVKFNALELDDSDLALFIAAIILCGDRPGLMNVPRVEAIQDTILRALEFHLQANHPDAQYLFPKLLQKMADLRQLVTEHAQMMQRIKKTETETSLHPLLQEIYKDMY

As a reminder, the AC50 is the midpoint of the concentration-response curve, whichever way the signal moves. As to `COc1ccccc1Oc1c(NS(=O)(=O)c2ccc(C(C)(C)C)cc2)nc(-c2ncccn2)nc1OCCO`, the result in assay [1], in assay [2], in [3], in assay [4], in [5] and in [6] was inactive. For the same compound, the result in [7], in assay [8], in assay [9], in [11], in [13] and in assay [15] was inactive. The AC50 in assay [10] was 1.97 µM (active) and 5.36 µM (active); in [12], 3.9 µM (active) and 2.51 µM (active); in assay [14], 20 µM (active) and 9.01 µM (active).

Turning to `Cc1ccnc(N)c1`, the result in assay [16], in assay [17], in assay [18] and in assay [19] was inactive.

As for `CC(C)C1OCCN1CCOC(=O)NCCCCCCNC(=O)OCCN1CCOC1C(C)C` (centres undefined), the result in assay [1], in [2], in assay [3], in [4], in assay [5] and in assay [6] was inactive. For the same compound, the result in assay [7], in [8], in assay [9], in assay [10], in [11] and in assay [12] was inactive. In addition, the outcome in [13], in assay [14] and in assay [15] was inactive.

As for `CC/C=C\CCCCCO`, the outcome in assay [16], in [17] and in assay [20] was inactive.

As for `OC(C(F)(F)F)(C(F)(F)F)C(O)(C(F)(F)F)C(F)(F)F`, the AC50 is 23.7 µM (active) and 22.6 µM (active) in [1]; 40.6 µM (active) in assay [2]; 21.5 µM (active) and 30 µM (active) in [3]; 22.1 µM (active) and 21.4 µM (active) in assay [4]; 48.2 µM (active) and 45.4 µM (active) in assay [5]; 24.3 µM (active) and 30 µM (active) in [6]. For the same compound, the AC50 in assay [7] is 42.6 µM (active) and 43.6 µM (active); in assay [8] it was 28.8 µM (active) and 32.2 µM (active); in assay [9], 41.2 µM (active); in [11], 19.3 µM (active) and 22.6 µM (active); in [12] it was 41.9 µM (active) and 23.6 µM (active); in assay [13] it was 5.95 µM (active). The AC50 in assay [15] was 30 µM (active). Besides, the outcome in assay [2], in assay [9], in assay [10], in assay [13] and in assay [14] was inactive.

Regarding `CCCCCCOC(=O)CCCCCCCC(=O)OCCCCCC`, the compound was classed as inactive in [16], in assay [18], in assay [20] and in [19].
